Source: PubChem BioAssay (National Center for Advancing Translational Sciences (NCATS))
Compounds with a hit are over-represented: about 19% of the library has one in this group of screens.
KB-3-1 tox: KB-3-1 parental cell cytotoxicity. KB-3-1 viability, CellTiter-Glo ATP luminescence, 72 h. Potency, µM (highest dose often 46.1 µM), actives largely listed as cytotoxic. actives 1.4% (n = 400,000). AID 1347075; note: nearly all actives have a fitted effect of over 60% in size
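Using CellTiter-Glo luminescence, growth of non-resistant KB-3-1 adenocarcinoma cells is assessed 72 h after pin-tool compound addition at 37 °C. Normalized responses across the concentration series yield fitted curves.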
HT1080NT lethal: kills 2HG-producing HT-1080-NT fibrosarcoma cells | HT-1080-NT fibrosarcoma viability, CellTiter-Glo ATP luminescence, 48 h | Potency, µM (series often up to 46.1 µM), inactives show at the highest dose activity, negative = less viability, hits mostly cytotoxic | AID 686970 | actives 1.6% (n = 360,000);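 note: NT is the 2HG producing partner of a matched IDH1 knockdown line; 0% = DMSO-treated cells and -100% = media-only wells without cells; nearly all actives have a fitted effect of over 55% in size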
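Read-out is CellTiter-Glo luminescence after 10 minutes at room temperature, following 48 hours' compound treatment of HT-1080-NT cells (750 cells/well, RPMI, 5% FBS, 37 degrees C).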
TDP1 cell noCPT: qHTS for Inhibitors of human tyrosyl-DNA phosphodiesterase 1 (TDP1): qHTS in cells in absence of CPT | DT40 Tdp1-/- hTDP1 cells, no CPT, ATP luminescence, 48 h | Potency, µM (titrated, usually from 46.2 µM), for the others: at the top dose activity change, negative = growth inhibition, hits mostly inhibitors | actives 15% (n = 420,000); note: nearly all actives have a fitted effect of over 55% in size
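Compound effects on proliferation are scored in DT40 Tdp1-/-;hTDP1 cells in the absence of CPT. ATP levels (CellTiter-Glo luminescence) are recorded after a ≥48 hr, 37 °C incubation.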
HT1080 IDH1KD tx: kills HT-1080 cells with IDH1 knockdown; Potency, µM (doses to about 46.1 µM), without a hit: top-dose activity, negative = toxicity, actives largely listed as cytotoxic; AID 686971; HT-1080 IDH1 knockdown viability, ATP luminescence, 48 h; actives 2% (n = 360,000);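 note: 0% = DMSO wells and -100% = cell-free medium wells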
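CellTiter-Glo luminescence after 48 h compound exposure at 37 degrees C of IDH1-knockdown HT-1080 cells in 5% FBS RPMI. %Activity scaled between DMSO wells and cell-free media wells, with curves fitted and assigned curve classes.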
KB-V1 cytotox: KB-V1 MDR subline cytotoxicity. actives 3.4% (n = 400,000). Potency, µM (series often up to 46.1 µM), most hits filed as cytotoxic. KB-V1 MDR cells viability, CellTiter-Glo, 72 h. AID 1347076; note: nearly all actives have a fitted effect of over 60% in size
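Drug-selected KB-V1 cells, grown in DMEM lacking phenol red with 10% FBS, receive compound titrations; after three days at 37 degrees C, surviving cell ATP is quantified by CellTiter-Glo luminescence and responses normalized and curve-fitted.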
DT40 TDP1 CPT: DT40-hTDP1 cell growth loss with CPT; chicken DT40 Tdp1-/-;hTDP1 cells + 20 nM CPT, ATP luminescence, 48 h; Potency, µM (top dose mostly 46.2 µM), for the others: at the highest dose activity change, negative = growth inhibition, most hits filed as inhibitors; actives 12% (n = 420,000); AID 686979; note: nearly all actives have a fitted effect of over 55% in size
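Chicken DT40 Tdp1-/- cells stably complemented with human TDP1 were seeded at 400 cells/well in medium containing 20 nM camptothecin, exposed to pin-transferred compounds, and grown at 37 °C for at least 48 hr. Viability was read as ATP luminescence.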
The depositor's hits bear a star; i = inactive; ? = inconclusive; · = no result given; ! = not active in a repeat; [ ] = another dose, or the depositor's remark. Calls come from the whole dose curve; as a rule, active = well fitted curve in the direction sought with a large enough effect; inconclusive = small, poorly fitted or top-dose-only effect, or another doubt; inactive = no such curve, though single readings can be large; an effect the other way counts as inactive or inconclusive. Unless noted, % is set by controls: 0 for no effect and ±100 for the full control effect; potency is the fitted concentration of half-maximal effect.

SMILES | KB-3-1 tox | HT1080NT lethal | TDP1 cell noCPT | HT1080 IDH1KD tx | KB-V1 cytotox | DT40 TDP1 CPT
C(=N\n1cnnc1)/c1cccc2ccccc12 | ? | -1% | -7% | -2% | 10µM* | 7%
COc1ccc(C2(C)C(C#N)C(=O)NC(=O)C2C#N)cc1 (stereo unspecified) | i | 22% | 2.3µM* | 25% | i | -58%
CN(C)S(=O)(=O)c1ccc(Cl)c(C(=O)Nc2ccccc2[N+](=O)[O-])c1 | i | -2% | -27% | -5% | 16µM* | 0%
Cc1nn2c(N)c(-c3ccccc3)cnc2c1-c1ccc(Cl)cc1 | ? | ? | ? | ? | ? | 16µM*
CC(C)CC(=O)O/N=C1\C(=O)N(c2ccccc2)c2ccccc21 | i | 1% | 23µM* | 0% | i | 21µM*
Cc1ccc2oc(-c3ccc(C)c(NC(=O)COc4ccc(Cl)cc4C)c3)nc2c1 | ? | · | -11% | · | i | -22%
C#CCOCCOCCOCCNc1nc(N2CCN(C(=O)[C@H](CCC(=O)O)n3cc([C@@H](N)[C@H](C)CC)nn3)CC2)nc(N2CCN(C(=O)[C@H](CCC(=O)O)n3cc([C@@H](N)CCSC)nn3)CC2)n1 | i | -2% | 1% | -4% | i | -7%
CN(C)S(=O)(=O)N1CCC(n2cnc3cccnc32)CC1 | i | · | 0% | · | i | 0%
CC(C)CC(=O)[C@@H](O)Cc1ccc(O)cc1 | i | 19% | -22% | 4% | ? | -3%
O=C(O)/C=C/C(=O)Nc1ccccc1-c1ccccc1 | i | -4% | 10µM* | -2%[9.24 µM] | i | 8.2µM*
C=CCOn1c(=O)c(-c2ccc(F)cc2)[n+]([O-])c2ccccc21 | i | 14% | -23% | 10% | i | 2%
N#C/C(=C\c1ccccc1OCc1ccc(C(=O)O)cc1)C(=O)Nc1ccc(O)cc1 | i | -2% | -15% | 0% | i | 2%
Cc1ccc(-c2cc(C(=O)N3CCN(c4ccc(F)cc4)CC3)c3ccccc3n2)o1 | ? | -6% | 29µM* | -22% | ? | ?
CCc1ccc(CNC(=O)c2nn(-c3ccc(OC)c(Cl)c3)c(=O)c3c2c2ccccc2n3C)cc1 | i | · | -7% | · | i | 1%
COC(=O)c1ccccc1C(=O)N(c1ccccc1)c1ccccc1 | i | -3% | 15µM* | 3% | i | 6.5µM*
O=C(CC(=O)c1ccccc1)CS(=O)(=O)c1ccccc1 | i | 4% | ? | -18% | 12µM* | ?
CCN1C(=O)[C@H]2[C@@H](c3ccc(-c4ccc(F)cc4)cc3)N[C@@](CC(C)C)(C(=O)OC)[C@H]2C1=O | i | 0% | 18µM* | -2% | ? | 13µM*
Cc1ccc2cc(CN(Cc3ccc4c(c3)OCO4)Cc3nnnn3Cc3ccco3)c(=O)[nH]c2c1 | ? | -1% | ? | -4% | i | 16µM*
CCc1sc(/C=C(/C#N)C(N)=S)cc1[N+](=O)[O-] | i | -1% | 0% | 6% | i | -7%
CS(=O)(=O)N(CC(=O)N1CCOCC1)c1cccc(Cl)c1 | i | 0% | -1% | -6% | i | -22%
O=C(NCC1CCCCC1)c1cc(-c2cc(F)ccc2OCC2CCCO2)n[nH]1 (stereo unspecified) | i | ? | ? | ? | i | 18µM*
Cc1ccc(C)c(N2CCN(C(=O)CCC(=O)Nc3nnc(CC(C)C)s3)CC2)c1 | i | 9% | -3% | 18% | i | ?
CCc1nc2ccc(C(=O)Nc3cccc(NS(C)(=O)=O)c3)cn2c1N(C)CCCc1ccccc1 | i | ? | ? | ? | i | ?
Cc1nc(-c2ccc(C(=O)Nc3cccc(Br)c3)cc2)cs1 | i | ? | 21µM* | ? | i | ?
CCCC(=O)N1CCC1(C)C(=O)Nc1cc(OC)ccc1OC (stereo unspecified) | i | ? | -3% | 3% | i | -26%
SMILES | KB-3-1 tox | HT1080NT lethal | TDP1 cell noCPT | HT1080 IDH1KD tx | KB-V1 cytotox | DT40 TDP1 CPT
COCCN1C[C@@H](CO)O[C@@H](n2cnc3c(N(C)C(C)C)ncnc32)C1 | i | ? | -9% | ? | i | 4%
Cc1[nH]c2ccccc2c1/C=C/c1c(C)[nH]c2ccccc12 | ? | · | 10µM* | · | i | 11µM*
CS(=O)(=O)N(Cc1ccc(Cl)cc1)c1ccc(C(=O)Nc2cccnc2)cc1 | ? | -10% | -29% | ? | 21µM* | -17%
COc1ccc(Cl)cc1NC(=O)CCc1nc(-c2ccccc2F)no1 | i | 9% | 16µM* | -11% | i | 23µM*!
CCOC(=O)c1[nH]c2ccccc2c1NC(=O)C(C)(C)C | i | 14% | -24% | 13% | i | -1%
CC(=O)Nc1cc2c3c(cccc3c1)-c1ccccc1-2 | i | -14% | -4% | -27% | i | 29%
COc1cccc(CNc2ccc(N3CCCCC3)cc2)c1OC | ? | -5% | ? | -14% | ? | 26µM*
CC(C)CC(NS(=O)(=O)c1ccccc1)C(=O)O (stereo unspecified) | i | 1% | -7% | 17% | i | -22%
Cc1ccc(NC(=O)CSc2nc(-c3ccc(F)cc3)cc(C(F)(F)F)c2C#N)cc1 | i | · | -24% | · | i | ?
CCc1cccc2c1NC(=O)C21OCCO1 | i | 0% | -23% | -3% | i | 7%
CCOc1ccc(NC(=O)CN(C)C(=O)C2CC(=O)N(c3cccc(SC)c3)C2)cc1OCC (stereo unspecified) | i | 1% | -21% | 2% | i | -10%
O=C(Oc1ccccc1)N1CCC2(CC1)CN(c1ccncc1)C2 | · | · | 10µM* | · | · | 13µM*
CCc1cccc(N2C(=O)N(Cc3c(F)cccc3Cl)c3ccccc3S2(=O)=O)c1 | i | · | ? | · | ? | -29%
Cc1c(NC(=O)Nc2cc(F)c(F)cc2Cl)c(=O)n(-c2ccccc2)n1C | i | -2% | -6% | 0% | i | -9%
